In PubChem BioAssay one finds z-score data, which are given here for 34 compounds.

Assay [1] in a line: MELAS cybrid and Rieske KO viability enhancers – cell-based, MELAS cybrids, Rieske KO mouse fibroblasts, CellTiter-Glo, primary screen (AID 1508586;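 active means mean z-score across replicates of 1.96 or higher in either the MELAS or the Rieske mutant cell line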;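 further: test concentration not given here; z relative to plate mean and SD of compound and empty wells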). As to conditions: low glucose. A general note: In ATP-based viability assays light output follows the ATP content of the culture.
Assay [2] is described as follows: galactose survival enhancers in mitochondrial complex I cybrids – cell-based, galactose medium, ATP luminescence, primary screen (AID 1645843).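 Further: positive z means more ATP and so rescue of galactose-driven cybrid death.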 To be noted: complex I mutant cybrid cells, 72 h, stronger effect = higher value.
Setting [3] is: MELAS cybrid survival, CellTiter-Glo 48 h, stronger effect = higher value.
Where [4] appears, read: Rieske KO mouse fibroblast survival, CellTiter-Glo 72 h.

Calls of active or inactive are those of the source.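 How the source made its calls, unless noted: active means z-score of at least 1.8 in each of two replicates, scored against plate mean and spread of sample wells; inactive means the rest.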

Regarding `Cc1cc(-c2cc3c(n(Cc4cccnc4)c2=O)CCN(C(=O)c2n[nH]c4c2CCC4)C3)ccc1F`, the z-score in assay [1] (setting [3]) was -0.505; in assay [1] (setting [4]), 4.42; in assay [2] it was -1.53 (inactive).
For the compound `CCN1C(=O)N(Cc2cccc(OC)c2)C(=O)C12CCN(CC1CC=CCC1)CC2` (configuration not stated), the z-score was -0.681 (inactive) in assay [1] (setting [3]), -0.854 in assay [1] (setting [4]) and -0.435 (inactive) in assay [2].
As to `O=C1N[C@@H](CSCc2ccccc2)C(=O)N2CCN(C(=O)Oc3ccccc3)C[C@H]12`, the z-score in assay [1] (setting [3]) was 1.38 (inactive); in assay [1] (setting [4]) it was -0.171; in assay [2] it was -1.57 (inactive).
The corresponding values for `CC(C)[C@@H]1NC(=O)[C@@H]2C[C@H](NC(=O)c3cc(C(C)(C)C)nn3C)CN2C1=O` are 0.0639 (inactive), 0.0296 and -0.355 (inactive).
For `CC(C)Cn1nc(C(=O)NCc2cccnc2)c2c1CCN(C(=O)c1scc3c1OCCO3)C2`, the z-score in assay [1] (setting [3]) was -0.675; in assay [1] (setting [4]) it was 5.2; in assay [2], -1.46 (inactive).
Regarding `COCCCNC(=O)c1nn(C)c2c1CN(C(=O)Cc1c(C)[nH]c3c(F)cccc13)CC2`, the figures for the z-score in assay [1] (setting [3]), in assay [1] (setting [4]) and in assay [2] were -0.326 (inactive), -0.829 and 0.99 (inactive), respectively.
The corresponding values for `Cc1nn(C)cc1CNc1cc(C(=O)NCc2cn3ccccc3n2)cc(S(=O)(=O)NC(C)C)c1` are -0.236 (inactive), -0.702 and -0.11 (inactive).
In the case of `CCc1cc(C(=O)N2CC(=O)N(Cc3ccc(OC)cc3)CC(OCc3ccncc3)C2)n(C)n1` (configuration not stated), the z-score in assay [1] (setting [3]) is -0.128 (inactive); in assay [1] (setting [4]), -0.65; in assay [2], 0.77 (inactive).
The corresponding values for `COc1ccc(CN2C[C@H](C(=O)Nc3ccc4c(c3)CCC4)C[C@H](C(=O)N3CCCCC3)C2)cc1OC` are 0.5 (inactive), 0.0365 and -1.66 (inactive).
Take `COCCCN1C(=O)N(Cc2ccccc2)C(=O)C12CCN(Cc1ccc(-c3ccco3)cc1)CC2`: the z-score in assay [1] (setting [3]) was 0.678 (inactive); in assay [1] (setting [4]) it was 0.032; in assay [2], -1.64 (inactive).
The corresponding values for `CN1CC(=O)N2CCN(C(=O)NCc3ccccc3)C[C@@H]2C1=O` are -0.0344 (inactive), -0.297 and -0.795 (inactive).
Regarding `CCCCc1ncc(CN2CCc3c(cc(-c4ccncc4)c(=O)n3C/C=C/c3ccccc3)C2)[nH]1`, the z-score is -0.405 (inactive) in assay [1] (setting [3]), -0.0119 in assay [1] (setting [4]) and -0.41 (inactive) in assay [2].
As for `Cc1ccn2cc(C(=O)N3CCc4c(cc(-c5ccc(OC(F)(F)F)cc5)c(=O)n4C)C3)nc2c1`, the z-score in assay [1] (setting [3]) was -0.191 (inactive); in assay [1] (setting [4]) it was -0.543; in assay [2], 1.4 (inactive).
The corresponding values for `CCCCNC(=O)[C@@H]1C[C@H](CN2CCOCC2)CN(Cc2ccc(OC)c(OC)c2)C1` are -0.184 (inactive), 0.521 and 1.15 (inactive).
On the same counts, the results for `CN(C)c1cccc(NC(=O)c2cc(NCc3cnn(C)c3)cc(S(=O)(=O)N3CCCC3)c2)c1` are -0.28 (inactive), -0.862 and 0.265 (inactive).
Turning to `CCOC(=O)c1nn(CCc2ccc(OC)cc2)c2c1CN(Cc1cccn1-c1ccccn1)CC2`, the values for the z-score in assay [1] (setting [3]), in assay [1] (setting [4]) and in assay [2] were -0.341 (inactive), 0.052 and -1.34 (inactive), respectively.
With `COC(=O)c1c(NC(=O)c2ccoc2)c2cc(NC3CCSCC3)cnc2n1CC(C)C`, the values for the z-score in assay [1] (setting [3]), in assay [1] (setting [4]) and in assay [2] were -0.463 (inactive), -0.31 and 0.98 (inactive), respectively.
The corresponding values for `COc1ccc(CN2C[C@@H](CN3CCOCC3)C[C@@H](C(=O)NCC(C)C)C2)cc1OC` are 0.036 (inactive), -0.053 and 0.1 (inactive).
As for `O=C(NCCn1ccnc1)c1cc(NCC2CC2)cc(S(=O)(=O)N2CCCC2)c1`, the z-score in assay [1] (setting [3]) was -0.151 (inactive); in assay [1] (setting [4]), 0.62; in assay [2], 1.69 (inactive).
Regarding `CCOC(=O)c1nn(CCc2ccccc2)c2c1CN(C(=O)CCc1nc3ccccc3s1)CC2`, the z-score is -0.261 (inactive) in assay [1] (setting [3]), 0.0715 in assay [1] (setting [4]) and 0.345 (inactive) in assay [2].
With `Cc1ccnn1CCC(=O)N1CCc2c(cc(Cc3ccccc3F)c(=O)n2Cc2cccnc2)C1`, the z-score in assay [1] (setting [3]) was -0.36 (inactive); in assay [1] (setting [4]), -0.461; in assay [2], 0.325 (inactive).
On to `CN(C)CCCNC(=O)[C@@H]1C[C@H](CN2CCOCC2)CN(CCc2ccccc2)C1`, for which the figures for the z-score in assay [1] (setting [3]), in assay [1] (setting [4]) and in assay [2] were -0.339 (inactive), -0.139 and -0.365 (inactive), respectively.
Turning to `NCCCC[C@@H]1NC(=O)[C@@H]2C[C@H](NCc3nc(-c4ccccc4)cs3)CN2C1=O`, the values for the z-score in assay [1] (setting [3]), in assay [1] (setting [4]) and in assay [2] were -0.0314 (inactive), 0.0831 and -0.77 (inactive), respectively.
Take `CNS(=O)(=O)c1cc(NCc2cc3ccccc3s2)cc(C(=O)Nc2ccc(OC)cc2)c1`: the z-score in assay [1] (setting [3]) was 0.562 (inactive); in assay [1] (setting [4]) it was 0.602; in assay [2], 2.26 (inactive).
On to `CCn1c(C(=O)OC)c(NC(C)=O)c2cc(NCc3ccc(OC)cc3)cnc21`, for which the z-score in assay [1] (setting [3]) is -0.521 (inactive); in assay [1] (setting [4]) it was -0.331; in assay [2], -0.96 (inactive).
For `Cn1c2c(cc(-c3ccc(OC(F)(F)F)cc3)c1=O)CN(C(=O)C1CC(=O)c3ccccc31)CC2` (configuration not stated), the z-score in assay [1] (setting [3]) is 0.0877 (inactive); in assay [1] (setting [4]) it was 0.643; in assay [2], 0.305 (inactive).
As for `COCCN1C(=O)N(C2Cc3ccccc3C2)C(=O)C12CCN(Cc1cnn(C)c1C)CC2`, the z-score in assay [1] (setting [3]) was -0.225 (inactive); in assay [1] (setting [4]), -0.00202; in assay [2] it was 1.21 (inactive).
In the case of `CC[C@@H]1NC(=O)[C@H]2CN(C(=O)Oc3cccc4ccccc34)CCN2C1=O`, the z-score is 0.408 (inactive) in assay [1] (setting [3]), 0.404 in assay [1] (setting [4]) and -1.61 (inactive) in assay [2].
On to `CC(C)C[C@H]1NC(=O)[C@H]2CN(C(=O)OCc3ccccc3)CCN2C1=O`, for which the figures for the z-score in assay [1] (setting [3]), in assay [1] (setting [4]) and in assay [2] were -0.0626 (inactive), -0.118 and -0.205 (inactive), respectively.
The corresponding values for `Cc1nc2ccccc2nc1CN1CC(=O)N(C2CCCCC2)CC(OCc2cccnc2)C1` (configuration not stated) are -0.279, 6.23 and -1.6 (inactive).
`Cc1ccc(-c2cc(C(=O)N(C)CCc3cnn(C)c3)cc(S(=O)(=O)N3CCOCC3)c2)s1`: the z-score was -0.0954 (inactive) in assay [1] (setting [3]), -0.0313 in assay [1] (setting [4]) and 0.925 (inactive) in assay [2].
As to `CC(C)[C@@H]1NC(=O)[C@@H]2C[C@H](NC(=O)OCc3ccccc3)CN2C1=O`, the z-score in assay [1] (setting [3]) is -0.138 (inactive); in assay [1] (setting [4]), -0.152; in assay [2] it was -1.16 (inactive).
In the case of `CN(C)c1ccc(/C=C/CN2CC(=O)N(CCCN3CCCC3=O)CC(O)C2)cc1` (configuration not stated), the z-score in assay [1] (setting [3]) was -0.11 (inactive); in assay [1] (setting [4]), -0.286; in assay [2] it was 0.35 (inactive).
As for `COc1ccc(CN2C[C@@H](CN3CCOCC3)C[C@@H](C(=O)NCC3CCCO3)C2)cc1OC` (some centres not stated), the z-score was 0.0226 (inactive) in assay [1] (setting [3]), 0.461 in assay [1] (setting [4]) and 1.14 (inactive) in assay [2].
